In PubChem BioAssay (NCI):
This is part of a sample that, as a whole, favours compounds with a hit. Of some 79,000 tested, about 15% had one in any assay. A number with no mark means an inactive call. Rule as the data show it: active = growth inhibition above about 70%; inactive = the rest.

assay: NCI Yeast Anticancer Drug Screen. Data for the rad50 strain (AID 155);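 also: 0% = growth of vehicle-only cultures of the same strain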; settings: S. cerevisiae rad50 strain growth inhibition; at 50.0 µM; hits give high values
Procedure, shortened: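 Growth of the mutant yeast was measured after compound exposure and referenced to vehicle-treated cultures.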

| Compound | growth inhibition [%] |
| --- | --- |
| c1cnc(NC(Nc2ncccn2)c2ccco2)nc1 | -6.5 |
| O=C(NCCNC(=O)c1cccc([N+](=O)[O-])c1O)c1cccc([N+](=O)[O-])c1O | 19.6 |
| C[N+](C)(C)CC(=O)N/N=C(/C=C/c1ccccc1)CC1OC(=O)c2ccccc21 (stereo not given) | -9.65 |
| C/C=C(/c1ccccc1)c1ccc(N(C)C)cc1 | 2.25 |
| O=C(O)c1c[nH]c2cc(O)ccc2c1=O | -0.5 |
| O=C1CC(N2CCOCC2)c2ccccc21 (stereo not given) | 30 |
| CCn1cnc2c(=O)n(C)c(=O)n(C)c21 | -31.8 |
| O=C(OC(=O)c1cccc(Br)c1)c1cccc(Br)c1 | 10.2 |
| N#CC12CCC(O)C(CC1)C2=O (stereo not given) | 20.2 |
| Cc1ccc2ccccc2[n+]1CC(=O)c1ccc2c(c1)OCO2 | -3 |
| CC(=O)Nc1ccc(Cc2[nH]c(=O)[nH]c(=O)c2Br)cc1 | 4.3 |
| O=C(c1ccccc1Cl)c1ccc2ccccc2c1C(=O)O | 2.5 |
| O=C1CC2CC1C1C(=O)OC(=O)C21 (stereo not given) | -6.8 |
| CCC(CC)C(=O)OC1CCCCC1C(C)C (stereo not given) | 6.8 |
| O=[N+]([O-])C1C2CCC(C2)C1c1ccccc1 (stereo not given) | 9.55 |
| CCC1=NS(=O)(=O)c2c(ncn2C)N1 | 11 |
| O=C(O)C/C(=C\c1ccccc1)C(=O)O | -3.15 |
| CC(C)(C)c1ccc(Oc2nc(Oc3ccc(C(C)(C)C)cc3)nc(Oc3ccc(C(C)(C)C)cc3)n2)cc1 | 19.6 |
| S=c1[nH]nc(SCc2ccc(Cl)cc2Cl)c2[nH]cnc12 | -2.15 |
| Cc1ccc(OS(=O)(=O)c2ccccc2)cc1 | 36 |

| Compound | growth inhibition [%] |
| --- | --- |
| O=C(/C=C/c1ccccc1)/C=N/N1C(=S)N(c2ccccc2)C(=Nc2ccccc2)C1=Nc1ccccc1 | -7.4 |
| Cn1c(=O)c2[nH]c(CC3=CCCCC3)nc2n(C)c1=O | -13.6 |
| [O-]c1c[n+](CCCC[n+]2cc([O-])on2)no1 | -5.4 |
| CCOP(=O)(OCC)/C(C#N)=C/c1ccc2ccccc2c1 | -7.5 |
| C=C(Cl)C(Cl)(CBr)CCC(Cl)C(C)C (stereo not given) | 65 |
| CCCNC(=O)Nc1ccc(OCC)cc1 | 0.1 |
| Nc1nc(-c2ccccc2)[nH]c(=O)n1 | -3.3 |
| O=[N+]([O-])c1ccc2c(c1)/C(=N/O)CCC2 | 0.5 |
| CNC(=O)OCc1c(COC(=O)NC)c2n(c1C)CCS2(=O)=O | -1.25 |
| Cc1nn(C(=O)c2ccc(Cl)cc2)c2c1C(c1ccccc1O)SC(N)=N2 (stereo not given) | -29.9 |
| CC(C)CCC[C@@H](C)[C@H]1CC[C@H]2[C@@H]3CC=C4C[C@@H]([n+]5ccccc5)CC[C@]4(C)[C@H]3CC[C@]12C | -2.45 |
| Cc1ccc2nc(-c3ccc(CSC(=N)N)cc3)oc(=O)c2c1 | 40.2 |
| CC1=CCC(CC(=O)O)C1(C)C (stereo not given) | 10.2 |
| CCCCc1c2c(nc3c1CCC/C3=C\c1ccccc1)C(=O)CCC2 | 15.8 |
| O=CC1OC(c2ccccc2)OC1C1OC(c2ccccc2)OC1C=O (stereo not given) | 19.4 |
| CCC1(CC)C(=O)OC(=O)C1(CC)CC | -6.05 |
| C=CC(=NC(C)C)N(C)c1ccccc1 | 5.2 |
| ClC1=CC(Cl)=C2N=C(N3CCCC3)N=C3N=C(N4CCCC4)N=C1N32 | -15.2 |
| COC(=O)/C(=N\NC(N)=O)C(C#N)c1ccccc1 (stereo not given) | -12.5 |
| FC(F)/C=C\c1ccccc1 | 8.85 |
